Experimental data as given in ChEMBL document CHEMBL1157539, “Thousands of chemical starting points for antimalarial lead identification” (Nature, 2010).

Tests used:
Format in all cases: functional
[1] = test system: Plasmodium falciparum; assay: GSK_TCMDC: Inhibition of Plasmodium falciparum 3D7 in whole red blood cells, using parasite LDH activity as an index of growth. Test compounds present at 2uM
[2] = test system: Plasmodium falciparum; assay: GSK_TCMDC: Inhibition of Plasmodium falciparum Dd2 in whole red blood cells, using parasite LDH activity as an index of growth. Test compounds present at 2uM
[3] = test system: HepG2; assay: GSK_TCMDC: Percent inhibition of human HepG2 cell line. Test compounds present at 10uM.

Compound	Inhibition [1] [%]	Inhibition [2] [%]	Inhibition [3] [%]
CON(CCCN(C)C)C(=N)N.Cl	92	0	3
CC1(C)Cc2c(oc3ncn(CCn4cnc5oc6c(c5c4=N)CC(C)(C)SC6)c(=N)c23)CS1	98	93	0
CC(C)CC1c2[nH]c3ccccc3c2CCN1C(=O)CCc1ccccc1 (centres undefined)	92	82	0
CC(CN1CCN(C)CC1)C(=O)Nc1ccc(-c2csc(-c3nc4ccccc4[nH]3)c2)cc1 (centres undefined)	93	26	15
COC(=O)c1ccc2nc(-c3ccc(C(=O)NCc4ccc(Cl)c(Cl)c4)cc3)[nH]c2c1	95	3	1
O=c1cc(NCCCNCc2[nH]c3cc(Cl)ccc3c2Cl)[nH]c2ccccc12	91	1	5
COc1cccc(-c2cnc(N)c(-c3nc4ccc(C(F)(F)F)cc4[nH]3)c2)c1.Cl	99	30	5
CCCCCCCCCN(CCC)C(=O)[C@@H]1OC(C(=O)OC(c2ccccc2)c2ccccc2)=C[C@H](NC(=O)OC(C)(C)C)[C@H]1NC(C)=O	91	49	0
Cc1cc(NC(=O)Nc2ccc3sccc3c2)c2ccccc2n1	99	57	41
Cc1ccc(-c2cc(C(=O)Nc3ccc(S(=O)(=O)N4CCOCC4)cc3)[nH]n2)c(O)c1C	91	45	18
COc1cc2cc(-c3nc4ccccc4[nH]3)c(N)nc2cc1OC.Cl	100	100	91
CCn1cc(C(=O)O)c(=O)c2cc(F)c(N3CCN(S(=O)(=O)c4ccc(N)cc4)CC3)cc21	90	79	0
CCN(CCCN1CCCCC1)c1cc(C)nc(Nc2cccc(C(F)(F)F)c2C)n1.O=C(O)C(F)(F)F	99	37	57
COc1cccc(C2CCN(CCCCNC(=O)c3ccc(NC(=O)c4ccc(Cl)cc4)cc3)CC2)c1	99	40	18
O=C(Nc1cc(Cl)ccc1O)c1cnn2c(C(F)(F)F)cc(-c3cccs3)nc12	100	74	8
CCCNC(=O)c1cncc(-c2ccc(CNCCCc3ccccc3)cc2)c1.O=C(O)C(F)(F)F	100	29	0
COc1ccc(CNc2nccc3ccc(-c4ccc(N)nc4)cc23)cc1.O=C(O)C(F)(F)F	93	49	7
CC(C)c1ccc(NC(=O)c2ccc(C(=O)NCC3CCN(CC4CCCCC4)CC3)cc2)cc1.O=C(O)C(F)(F)F	92	18	26
COc1cc(CNC[C@@H](O)[C@H](Cc2ccccc2)NC(=O)c2cc(C3CCCC3)cc(N3CCCCS3(=O)=O)c2)cc(OC)c1.Cl	98	96	16
Cl.O=c1cc(NCCCNCc2cc3c(Cl)cccc3s2)[nH]c2ccccc12	100	57	6
O=C(NC1CC1)c1ccc(N2CCCCN2CCc2ccccc2)c(C(F)(F)F)c1.O=C(O)C(F)(F)F	98	84	0
CC(Cc1ccc(CN2CCN(Cc3ccccc3)CC2)cc1)NCC(O)c1cccc(C(F)(F)F)c1.Cl (centres undefined)	97	98	51
CC(=O)Nc1cccc(C(=O)Nc2ccc(-c3cccc(-c4nc5cc(C(F)(F)F)ccc5[nH]4)c3)cc2)c1	100	85	81
CCCCNC(=O)[C@@H]1CCCN1C(=O)c1ccc(O)c(-c2ccc(Cl)c(Cl)c2)c1	98	92	0
CCC1(C)CC(CCNCc2ccccc2O)(c2ccccc2OC)CCO1.Cl (centres undefined)	94	93	10
Cc1cc(C(=O)Nc2ccc3c(ccn3C3CCCN(Cc4ccc(C(F)(F)F)cc4F)CC3)c2)no1 (centres undefined)	92	95	19
Cc1cccc2nc(-c3cccc(-c4cccc(NC(=O)c5ccc(C(N)=O)cc5)c4)c3)[nH]c12	100	34	25
Cc1noc(C)c1-c1cccc(CNCc2cccc(-c3ccc(-c4nc5cc(C(F)(F)F)ccc5[nH]4)s3)c2)c1.O=C(O)C(F)(F)F	100	95	23
